# Test results reported in the supplement of paper PMC11417369.
# Over roughly 25,000 sequences, “ln(normalized median fluorescence intensity)” has its median near 7.1; the highest 2% begin near 10. The sample as a whole holds a higher share of the highest values than the screen did.
# Tested on: PfSIP2 AP2 domain 1 (GST-tagged)
# Test: gcPBM binding intensity (ln(normalized median fluorescence intensity)); higher = stronger DNA binding
# Procedure, shortened: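 After 1 h on an Agilent 4 × 180k array of primer-extended double-stranded 36-bp intergenic genomic probes and negative controls, bound GST-tagged P. falciparum DNA-binding domains were detected with Alexa488 anti-GST antibody and scanned at 488 nm. The domains had been expressed in E. coli, and binding took place in 1× PBS with 1% milk, 0.2 mg/ml BSA, 0.5% salmon testes DNA and 0.03% Triton X-100. Binding intensity is the highest Masliner-normalised natural-log median intensity across replicate spots of either probe orientation.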
row,Sequence,gcPBM binding intensity (ln)
1,TAGTTTTTTATAAAATTATTTATATAAAGGTAAAAA [CACACA_negctrl_site490],7.1
2,AAATATAAGAAAAAGGTGCTTTTTTTTTTTTTTTTT [GTGCAC_site9700],8.42
3,TATATATATATGTATGCATGTTGTTTTTTATTTAAT [TGCATGCA_site343],9.27
4,TTGCACTCGTAAAAAGCACACATATAAAAACATTTA [CACACA_site7997],8.15
5,ACACATAATATAAAGGTGCTATATTGTATTCATTTT [GTGCAC_site9457],8.36
6,TGTACGTTTTATAACACACACACAAAAAAAAAAAAA [CACACA_site3875],7.09
7,TTTTTTTTTTTTGGATGTACTTAATGAAAATGTTAC [XGTACX_site8980],7.36
8,TATACTTTATATATTTTGTATATATATTTTTTTTAT [TGCATGCA_negctrl_site530],7
9,TATCAATGGAAAATATATATTTGTATATATGTAATA [XGTACX_negctrl_site257],7.04
10,TTTTTTGTTAAACCGGTGCATATAAATATATATATA [GTGCAC_site9989],9.54
11,CCTATATAATATATTTGTACTTAATAATTAAAGTGT [XGTACX_site5151],7.16
12,TGAGAGAGAAACGTAGTGCATAAAATCAAATTTAGA [GTGCAC_site9737],7.82
13,ATATAAAAATACAGGTGTACATTTTTTCATATTTAT [XGTACX_site6959],7.18
14,AATATTTACAGACATGCGCACACATAAATAAATAAT [CACACA_site8760],8.81
15,AGTTATTTTTATATTTCACACACATATACTTTTACA [CACACA_site9357],7.21
16,ACGAAAAGATATATATGTACATATATTAAAAAAAAA [XGTACX_site1517],7.01
17,GGTATATATTCTATCACACATATTTCCATGAAAATA [CACACA_site4728],7.29
18,ATACATCGTATATAAGTGCATATTAAGGTCTTAAGA [GTGCAC_site9560],8.11
19,TTATATTAGCCGATGGTGCATATATTTATAGGAAAA [GTGCAC_site9518],10.1
20,GTTCTAAATATTATTGCATGTTGCACGTTTCTCTGT [TGCATGCA_site159],7.65
21,TAAAAAATTATTAAACGTACGAGACTTTTTATCAGT [XGTACX_site2219],7.05
22,ATAGATGCATATTATACACACATATGTAAATACATT [CACACA_site4691],7.06

row,Sequence,gcPBM binding intensity (ln)
1,AAAAAAAAAGATCACACACACATAAATATAAACAAA [CACACA_site5285],6.92
2,GTTAGGATAGATTAGACATGCACATAAATGCACTTC [TGCATGCA_site561],11
3,TGTGCGGAAATAAGTGCACACATAGATATATGTATT [CACACA_site9227],10.8
4,ATATATATATATCACCGTACTTATATAATAACATGA [XGTACX_site4398],9.36
5,AAAAAAAATATGAAAACACACATATATAAATAAATA [CACACA_site113],6.89
6,AATATAAATAAAAACACACACAATGGTACATATATA [CACACA_site3671],7.02
7,AAACATTTATCAATGAATCTTTTAATAAGTGTAAAG [XGTACX_negctrl_site80],6.79
8,TGCAAGCTTATATAGGTGCACATGTATACGTGTTCA,11.3
9,TATGTACACCCATATACACACCTCTATAATATATAT [CACACA_site4563],7.29
10,TTATATAAAGAATGTACACACAGAAATGCACCCACA [CACACA_site2282],12.2
11,TTATATATTTATATATGTACACATTTTACCATTTTT [XGTACX_site2142],6.9
12,TATTTTTATTATATGGTGCATATATACATACATATA,10.4
13,CATTATGTCATAAATGCACACATATATATATACATA [CACACA_site8454],7.38
14,GTAGATATTTATTGAGTGCATGTTATAAAGGGAAAA [GTGCAC_site9481],9.62
15,TAAATTATAATATGCACACAAAATGTTATATTAAAA [CACACA_site376],7.01
16,CATAAAAATGAACATACACACATATATTTATTTATA [CACACA_site7222],6.85
17,ATTTTTATGTTGAAAAGTACTTGAATCCCATGTAAC [XGTACX_site4453],7.09
18,AAAATTTATATAGGCACACAAATAAATTAATACATA [CACACA_site1418],6.76
19,ACATATAATAAAATAGTGCATTGTTAGTTTTATATA,9.85
20,AATAGTCGTGTGCATACACACCTTAACTATAATATA [CACACA_site6636],7.41
21,TTATAATATTAATGTGCACACAATTAAAATATTATA [CACACA_site2046],9.4
22,TATATTTTTATGTGTGTGCACAAAATAACAAAATAT [GTGCAC_site9596],9.36

row,Sequence,gcPBM binding intensity (ln)
1,ATATATATTATGTGTGTGCACTTTTGTTATTATTAT,10.4
2,ACACACAATACAAAAGTGCATATAATAATTAATCAT,8.76
3,GCAAGGTCCACACTGGTGCATTAAAAATAAAATATA [GTGCAC_site9956],10.4
4,AAAAAAAAAAAAAAAGCACACATATAAATATGAATA [CACACA_site8391],7.5
5,ATATATATATTTATATTTATATGTAAATATCAACGT [TGCATGCA_negctrl_site32],8.59
6,TTTCTTTATTTATAATAATTTTTTATTAAAAATAGA [CACACA_negctrl_site1610],6.78
7,AGGTGTATCATAAAATGTACATACATACATACATAA [XGTACX_site4479],7.02
8,AGTACATTTTTGTGTGTGCACTAATATTATATACTT [GTGCAC_site9568],10.3
9,TATATATAATATAGTGCATGTAAAAAATAAACCATG [TGCATGCA_site932],9.18
10,ACCTATGTATATTATACACACTCCAAACTATTATTT [CACACA_site1817],7.19
11,TATATATATATATGTGCACACATAAAGATATTATTT [CACACA_site3734],9.38
12,TATATTTATATATTAGTGCACTTTTTGTTAATTTTT,10.7
13,AAATGAATTTAACAATGTACACATATATTATAAATA [XGTACX_site1449],7.13
14,ATATAGGTAAAAAGTATACACACGTTGACACATTCT [CACACA_site1199],6.95
15,CATATTATTATTTTGGTGCATACTTATATATATTTT,9.74
16,TAATATATATATATGGTGCATTTAATTTATATATAA,10.8
17,TATAAAACGGATGAACAACAAATCATATGGCACAAA [TGCATGCA_negctrl_site608],7.23
18,TTAATTGACATAAAAAGTACTCATATAGATATGCAC [XGTACX_site6391],8.9
19,AAAAAAAAAAAAGAAACACACATATATATATATATA [CACACA_site140],8.95
20,ATTATATCATCTAAAACATGCACACATATGTACTCT [TGCATGCA_site949],7.12
21,CCATTTTAAATATGCACACAGATGCACTAACCCATT [CACACA_site1883],10.7
22,AATCATTTATTGATGGTGCAATATACCATCTAATGA [GTGCAC_site9440],9.44
